This is part of a sample that, as a whole, favours compounds with a hit. Of some 83,000 tested, about 20% had one in any assay.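 Results are percent growth after 48 hours of single-concentration exposure. 100 means growth as in untreated cells, lower positive values show inhibition; negative values down to -100 show cell death.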 Active and inactive are the calls of the source. The calls were made as follows: active = growth percent below 10; inactive = the rest.
What was measured:
Test in all cases: NCI-60 one-dose screen, 48 h (100 = growth as untreated, 0 = no growth, -100 = all killed)
Details in all cases: 10 µM unless noted
[1] = tested on: SNB-75 CNS
[2] = tested on: SNB-19 CNS
[3] = tested on: U251 CNS
[4] = tested on: PC-3 prostate
[5] = tested on: SK-MEL-5 melanoma
[6] = tested on: UACC-62 melanoma
[7] = tested on: LOX IMVI melanoma
[8] = tested on: SK-MEL-28 melanoma
[9] = tested on: SK-MEL-2 melanoma
[10] = tested on: EKVX NSCLC
[11] = tested on: SN12C renal
[12] = tested on: UO-31 renal
[13] = tested on: TK-10 renal
[14] = tested on: ACHN renal
[15] = tested on: CAKI-1 renal
[16] = tested on: A498 renal
[17] = tested on: CCRF-CEM leukemia
[18] = tested on: MOLT-4 leukemia
[19] = tested on: HT29 colon

Measured: growth

COc1cc(NCCCCCNC(C)(C)C)c2ncccc2c1
inactive: [1] 53.2% | [2] 91.7% | [3] 100% | [4] 76.4% | [5] 100% | [6] 89.6% | [7] 93.7% | [8] 107% | [9] 113% | [10] 95.9% | [11] 86.7% | [12] 75.8% | [13] 95.7% | [14] 104% | [15] 78.7% | [16] 103% | [17] 51.8% | [18] 105%

CCCCCCCCOc1ccc(/C=N/Nc2cc(C)nc3ccc(Br)cc23)cc1
active: [17] 7.66%
inactive: [19] 11.9% | [1] 20% | [2] 76.1% | [3] 16.5% | [4] 60.8% | [5] 76.9% | [6] 92.7% | [7] 22.4% | [8] 80.9% | [9] 96.2% | [10] 85% | [11] 68.2% | [12] 64.7% | [13] 90.3% | [14] 52.1% | [15] 84.1% | [18] 58%

O=C(Cc1ccccc1)NNc1nc(Cl)nc(N2CCN(C(c3ccccc3)c3ccccc3)CC2)n1
inactive: [19] 72.6% | [1] 96% | [2] 94% | [3] 99.9% | [4] 81.5% | [5] 99.8% | [6] 91.9% | [7] 61.9% | [8] 101% | [9] 99.8% | [10] 91.9% | [11] 97.1% | [12] 96.7% | [13] 96% | [14] 94.9% | [15] 84.4% | [17] 11.1% | [18] 36.3%

CC1=CCC(OC(=O)C(C)(O)CCC(O)(C(=O)OC2(C)C=CC(O)(C(C)C)CC2)C(C)C)(C(C)C)CC1 (centres undefined)
inactive: [19] 104% | [1] 92.5% | [2] 102% | [3] 98.3% | [4] 113% | [5] 101% | [6] 98.1% | [7] 101% | [8] 114% | [9] 108% | [10] 99% | [11] 98.9% | [12] 88.6% | [13] 95.6% | [14] 111% | [15] 95% | [17] 102% | [18] 109%

Cc1nn(-c2ccccc2)c(Cl)c1/C=C/C(=O)c1ccc(F)cc1
active: [17] 4.52%
inactive: [19] 91.1% | [1] 97.9% | [2] 87% | [3] 75.9% | [4] 78.7% | [5] 91.7% | [6] 65.2% | [7] 76.5% | [8] 105% | [9] 92.8% | [10] 93.1% | [11] 88.9% | [12] 79.1% | [13] 101% | [14] 97.5% | [15] 95.9% | [16] 81.5% | [18] 20.7%

CCOC(=O)CC1CSC(N/N=C/c2ccc(-n3cccn3)cc2)=N1 (centres undefined)
inactive: [19] 99.3% | [1] 101% | [2] 98.9% | [3] 96.9% | [4] 99.6% | [5] 98.1% | [6] 92.5% | [7] 97.4% | [8] 111% | [9] 113% | [10] 108% | [11] 100% | [12] 90.9% | [13] 108% | [14] 109% | [15] 102% | [16] 97.8% | [17] 94.1% | [18] 97.3%

CC(C)(C)[Si](C)(C)OC1[C@@H](O[Si](C)(C)C(C)(C)C)[C@@H](CNC(=O)NC(=O)CCl)O[C@H]1n1cnc2c(NC(=O)Nc3ccccc3)ncnc21 (some centres undefined)
inactive: [9] 42.7% | [13] 105% | [15] 37.9% | [16] 43.5%
active: [19] -48.1% | [1] -66.2% | [2] 6.83% | [3] -75.6% | [4] -36.2% | [5] -87.7% | [6] -61.5% | [7] -88.1% | [8] -79.5% | [10] -40.4% | [11] -50.3% | [12] -75% | [14] -68.6% | [17] -37.9% | [18] -43.8%

O=C(/C=C/c1ccc[nH]1)c1ccc(-n2ccc(C(F)(F)F)n2)c(F)c1
inactive: [19] 92.5% | [1] 75.6% | [2] 101% | [3] 88.7% | [4] 48.1% | [5] 97.6% | [6] 84.9% | [7] 97.7% | [8] 100% | [9] 108% | [10] 80.2% | [11] 92.1% | [12] 46.9% | [13] 104% | [14] 103% | [15] 93% | [17] 59.7% | [18] 84%

CCOC(=O)C1=C(C)NC(SCc2cc(=O)oc3ccc(F)cc23)=N[C@@H]1c1cccc2ccccc12
inactive: [19] 98.5% | [1] 98.8% | [2] 101% | [4] 87.8% | [5] 99.9% | [6] 86% | [7] 99.9% | [8] 109% | [9] 85% | [10] 114% | [11] 93.3% | [12] 79.9% | [13] 105% | [14] 91.9% | [15] 87.8% | [17] 102% | [18] 84.7%

CCN(Cc1ccccc1)c1ccc(C=O)cc1
inactive: [19] 107% | [1] 82.1% | [2] 99.2% | [3] 92% | [4] 75.3% | [5] 98.9% | [6] 85.2% | [7] 91% | [8] 115% | [9] 98.3% | [10] 106% | [11] 96.7% | [12] 74.6% | [13] 64.2% | [14] 91.9% | [15] 88% | [17] 45.5% | [18] 97.2%

CCCCCN1C=C/C(=C\C(=O)N2CCCc3ccccc32)c2ccccc21
inactive: [19] 73.2% | [1] 108% | [2] 93.9% | [3] 87.6% | [4] 86.7% | [5] 92.7% | [6] 75.2% | [7] 87.3% | [8] 104% | [9] 90.9% | [10] 76.4% | [11] 89.9% | [12] 75.5% | [13] 105% | [14] 106% | [15] 80.3% | [17] 69.7%

CC(=O)N1c2ccccc2NC2=C(C(=O)NC2(C)C)C1c1ccco1 (centres undefined)
inactive: [19] 92.5% | [1] 73.5% | [3] 96.5% | [4] 54.6% | [5] 64.6% | [6] 66.5% | [7] 86.4% | [8] 75.2% | [9] 84.2% | [10] 95.8% | [11] 99.1% | [12] 85.2% | [13] 98.4% | [14] 107% | [15] 90.3% | [17] 80.6% | [18] 96.5%

O=[N+]([O-])c1ccc(NC(=S)N/N=C/c2cc3ccccc3n3nnnc23)cc1
inactive: [19] 99.8% | [1] 58.2% | [2] 29.8% | [3] 30.2% | [4] 34.5% | [5] 71% | [6] 65.4% | [7] 39.2% | [8] 79% | [9] 49.3% | [10] 36.6% | [11] 58.5% | [13] 56.8% | [14] 29.9% | [15] 25.4% | [17] 11.3% | [18] 20.4%
active: [12] -1.57%
